Compounds with a hit are over-represented: about 12% of the library has one in this group of screens.
Pf growth 96h: P. falciparum growth inhibition at 96 hour, primary screen for plastid delayed-death inhibitors; P. falciparum luciferase reporter growth, 96 h; Potency, µM (titrated, usually from 28.7 µM), without a hit: at the top dose activity change, negative = inhibition, hits mostly inhibitors; actives 6.9% (n = 320,000); further: on the % scale 0 is the no-effect control and ±100 the full control effect
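Parasite growth measured via integrated firefly luciferase reporter in P. falciparum. Infected erythrocytes at 2% hematocrit, 0.05% parasitemia final were treated 96 hours at 37 C under 5% CO2, and luminescence was read.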
Sm TGR inh: S. mansoni TGR enzyme inhibition. AID 485364. actives 3% (n = 360,000). Potency, µM (top dose mostly 114 µM), for inactives: at the highest dose activity change, negative = inhibition, actives largely listed as inhibitors. purified TGR, DTNB reduction, TNB absorbance 405 nm; further: on the % scale 0 is the no-effect control and ±100 the full control effect; nearly all actives have a fitted effect of over 60% in size
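First, TGR (20 nM dispensed) and NADPH were mixed with compound. Second, a 15 min room-temperature incubation followed. Third, further NADPH and then DTNB were added to start the reaction. Finally, TNB absorbance was monitored kinetically.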
AmpC detergent: AmpC beta-lactamase inhibition with detergent present | P00811 | AmpC hydrolysis of nitrocefin, absorbance 480 nm, 0.01% Triton | Potency, µM (doses to about 114 µM), without a hit: at the top dose activity change, negative = inhibition, usual class: inhibitors | actives 0.041% (n = 370,000) | AID 485294;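 further: 0% = no-compound wells and -100% = no-enzyme wells; nearly all actives have a fitted effect of over 25% in size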
Target sequence (P00811 whole entry, looked up): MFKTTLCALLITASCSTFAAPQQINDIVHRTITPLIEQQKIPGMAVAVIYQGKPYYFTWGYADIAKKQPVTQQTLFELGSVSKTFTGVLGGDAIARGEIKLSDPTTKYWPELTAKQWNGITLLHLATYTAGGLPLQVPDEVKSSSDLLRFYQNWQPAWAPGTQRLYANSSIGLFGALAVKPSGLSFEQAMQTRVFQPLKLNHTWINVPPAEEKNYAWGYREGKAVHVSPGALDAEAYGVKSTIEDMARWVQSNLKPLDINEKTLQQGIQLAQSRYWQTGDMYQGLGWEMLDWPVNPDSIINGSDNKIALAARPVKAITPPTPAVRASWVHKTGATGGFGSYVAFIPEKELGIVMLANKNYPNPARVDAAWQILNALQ
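AmpC (5.3 nM in the dispensed reagent) in 20 mM phosphate pH 7.0 with 0.01% (detergent screen) or 0.0001% Triton X-100 was preincubated with compounds for 15 min at room temperature. Nitrocefin was then added from an 800 uM solution, and hydrolysis was followed at 480 nm.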
AmpC no deterg: blocks E. coli AmpC beta-lactamase in detergent-free assay; P00811; AmpC nitrocefin hydrolysis, absorbance 480 nm, 0.0001% Triton; Potency, µM (top dose mostly 57.1 µM), for the others: at the highest dose activity change, negative = inhibition, usual class: inhibitors; actives 0.52% (n = 330,000); AID 485341;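 further: plate controls were no compound for no effect and no enzyme for full effect; nearly all actives have a fitted effect of over 20% in size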
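AmpC (5.3 nM in the dispensed reagent) in 20 mM phosphate pH 7.0 with 0.01% (detergent screen) or 0.0001% Triton X-100 was preincubated with compounds for 15 min at room temperature. Nitrocefin was then added from an 800 uM solution, and hydrolysis was followed at 480 nm.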
Pf growth 48h: inhibits P. falciparum growth in the first generation, 48 h | actives 5.9% (n = 310,000) | AID 504832 | P. falciparum luciferase growth in erythrocytes, 48 h | Potency, µM (titrated, usually from 28.7 µM), inactives show top-dose activity change, negative = inhibition, actives largely listed as inhibitors; further: on the % scale 0 is the no-effect control and ±100 the full control effect
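First compound was added to culture medium, then infected red cells at 0.1% parasitemia and 2% hematocrit (final). After incubation at 37 C under 5% CO2, luciferase detection reagent was dispensed and light output recorded.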
SARS PLP yeast: inhibitors of SARS-CoV papain-like protease in yeast. Potency, µM (top dose mostly 32.9 µM), inactives show at the top dose activity, positive = growth rescue, most hits filed as activators. AID 485353. actives 0.19% (n = 330,000). S. cerevisiae expressing SARS-CoV PLpro, growth rescue; calls by dose curve; further: 0% is about no effect; nearly all actives have a fitted effect of over 55% in size
The depositor's hits bear a star; ? = inconclusive; . = not tested or not shown; [ ] = another dose, or the depositor's remark. Unless noted, the call rests on the fitted dose curve; in most records, active means well fitted curve in the direction sought with a large enough effect; inconclusive means small, poorly fitted or top-dose-only effect, or another doubt; inactive means no such curve, though single readings can be large; an effect the other way counts as inactive or inconclusive. Potency means the concentration at half of the fitted maximal effect.

SMILES	Pf growth 96h	Sm TGR inh	AmpC detergent	AmpC no deterg	Pf growth 48h	SARS PLP yeast
CC(=O)c1ccc(NC(=O)c2cc3sccc3n2Cc2ccc(F)cc2)cc1	.	5.0%	13.2%	.	.	.
CCCC(c1nnnn1Cc1ccco1)N1CCN(c2ccccc2)CC1 (stereo not drawn)	19.6%	0.0%	2.2%	-1.7%	?	-1.0%
CCCN(CCC)C(=O)Cn1c(=O)n(CCCCC(=O)NC2CCCC2)c(=O)c2ccccc21	0.0%	0.9%	-1.2%	0.316µM*	-14.2%	1.2%
Cc1ccc(Cl)cc1NC(=O)c1oc2ccc(S(=O)(=O)N(C)C3CCCCC3)cc2c1C	.	1.5%	-5.0%	.	.	.
COc1ccc(C2(c3ccc(O)cc3O)CC(c3ccccc3Cl)NC(=S)N2)cc1 (stereo not drawn)	-0.8%	-0.2%	-5.9%	-55.5%	11.7µM*	-0.1%
CCN1CCN(CCCNC(=O)c2cc3c(s2)-c2ccccc2OC3)CC1	?	-2.0%	-12.2%	29.3%	?	-5.6%
CSCCC(NC(=O)c1ccccc1Cl)C(=O)Nc1cccc(S(=O)(=O)N2CCCC2)c1 (stereo not drawn)	?	-16.6%	0.0%	-29.4%	11.7µM*	2.5%
CC(C)CCNc1nc(Nc2ccccc2)c2cnn(C)c2n1	.	-0.5%	?	.	.	.
Cc1cccc(CCNC(=O)C2CCC(CNc3c(N4CCCC4)c(=O)c3=O)CC2)c1 (stereo not drawn)	9.28µM*	-2.0%	-4.4%	-20.3%	.	-3.3%
Cc1nc(Sc2ccccc2)c(C#N)c(C)c1[N+](=O)[O-]	?	-19.1%	-4.5%	-47.4%	7.38µM*	-0.3%
CC1N(C)c2cc(NC(=O)c3ccco3)ccc2C1(C)C (stereo not drawn)	15.6%	?	-4.5%	-7.6%	-70.6%	-10.8%
CSc1ncccc1C(=O)OCC(=O)NC1CC1	16.1%	8.4%	?	-12.1%	7.4%	-1.8%
CCC(=O)Nc1ccc2nc(C3CC3)n(Cc3ccccc3)c(=O)c2c1	-18.6%	-13.1%	?	-8.8%	65.4%	1.2%
Cc1ccc(N2C(=O)CS(=O)(=O)CC2=O)cc1	41.8%	8.91µM*	8.7%	-31.7%	23.8%	-0.2%
C#CCOCCOCCOCCNc1nc(N2CCN(C(=O)CCCCCCCCCCNC(=O)Cn3cc(C[C@@H](C)O)nn3)CC2)nc(N2CCN(C(=O)CCCCCCCCCCNC(=O)[C@@H]([C@H](C)O)n3cc(C)nn3)CC2)n1	0.0828µM*	-1.1%	?	255.5%	0.0738µM*	-22.1%
COc1cccc(N2CCN(C(=O)c3cc4c(s3)-c3ccccc3OC4)CC2)c1	4.15µM*	-0.6%	-10.9%	-44.1%	-1.6%	-7.0%
CC(C)(C)c1ccc(C(=O)CC(=O)c2cc(Cl)ccc2O)cc1	.	5.7%	0.6%	-37.7%	4.65µM*	-0.2%
CCCCN(C(=O)C1CCC(CNS(=O)(=O)c2cccc3nsnc23)CC1)c1ccccc1 (stereo not drawn)	.	-1.2%	-1.4%	.	.	.
O=C(NC1CCCc2ccccc21)C1CCC(CNc2c(N3CCOCC3)c(=O)c2=O)CC1 (stereo not drawn)	10.4µM*	-15.0%	-1.2%	-3.4%	20.4%	1.4%
CCOC(=O)c1cnc(SC2CC(=O)N(c3ccccc3)C2=O)nc1N (stereo not drawn)	5.7%	-69.1%	-12.4%	-20.3%	35.4%	-10.9%
COc1cc(C2c3cc4c(cc3C(OC3OC5COC(c6cccs6)OC5C(O)C3O)C3COC(=O)C23)OCO4)cc(OC)c1O (stereo not drawn)	?	10.3%	2.6%	126.6%	?	1.2%
C=CCNC(=S)NNC(=O)c1ccc(Br)cc1	9.1%	3.6%	?	-19.6%	32.6%	6.6%
CSc1nn(Cc2ccc(F)cc2)c(N(C(C)=O)C(C)=O)c1S(=O)(=O)c1ccccc1	.	-35.3%	-3.6%	.	.	.
O=C(COC(=O)/C=C/c1ccco1)NC1CCCCC1	-12.4%	12.6µM*	-4.9%	-15.1%	-17.6%	-6.1%
O=C(CN(Cc1ccc(F)cc1)S(=O)(=O)c1ccccc1)N1CCCCC1	4.15µM*	0.0%	-19.4%	30.4%	?	0.6%
